From the supplement of paper PMC11555231

Target: PADI4, Q9UM07
Assay: log2 enrichment score relative to parent PADI4_3 peptide (binding to PADI4); higher = tighter binding than parent
Details: CaCl2: 10 mM
Procedure: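 Deep mutational scan of the cyclic peptide PADI4_3 (ClAc-D-Tyr1 initiator, thioether-cyclised to Cys12, C-terminal Gly plus HA tag, mRNA-displayed). Positions 2-11 were each randomised by NNK codons; Met was reprogrammed as N-methyl-alanine (MeA). One round of equilibrium panning against bead-immobilised human PADI4 (100 nM, 10 mM CaCl2, RT). Log2 enrichment (bound/input frequency) relative to the parent sequence (0 = parent), mean of three independent selections.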

Chain of PADI4, Q9UM07 (Q9UM07 whole entry): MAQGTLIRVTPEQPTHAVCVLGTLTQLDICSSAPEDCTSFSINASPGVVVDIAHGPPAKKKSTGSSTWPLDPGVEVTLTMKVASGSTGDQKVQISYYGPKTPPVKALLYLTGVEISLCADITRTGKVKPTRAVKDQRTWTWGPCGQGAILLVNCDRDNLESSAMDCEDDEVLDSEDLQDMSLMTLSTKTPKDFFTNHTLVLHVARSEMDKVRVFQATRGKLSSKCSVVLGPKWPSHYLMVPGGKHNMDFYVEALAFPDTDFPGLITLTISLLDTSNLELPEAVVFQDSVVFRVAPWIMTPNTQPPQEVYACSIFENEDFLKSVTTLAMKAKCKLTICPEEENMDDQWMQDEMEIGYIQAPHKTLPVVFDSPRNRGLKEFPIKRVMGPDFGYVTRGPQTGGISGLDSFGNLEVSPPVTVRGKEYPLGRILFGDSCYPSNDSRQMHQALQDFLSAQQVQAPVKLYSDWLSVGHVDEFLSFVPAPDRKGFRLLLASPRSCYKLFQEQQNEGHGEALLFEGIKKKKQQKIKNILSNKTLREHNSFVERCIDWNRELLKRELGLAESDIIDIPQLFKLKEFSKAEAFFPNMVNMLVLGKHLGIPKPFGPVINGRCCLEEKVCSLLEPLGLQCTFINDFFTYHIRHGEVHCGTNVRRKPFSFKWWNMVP

Binder	log2 enrichment score
YQDHHYRHPKYCG [PADI4_3_R2Q R2Q]	-1.6
YRDHHYRGPKYCG [PADI4_3_H8G H8G]	-3.99
YNDHHYRHPKYCG [PADI4_3_R2N R2N]	-2.77
YRDHHYRHPNYCG [PADI4_3_K10N K10N]	-1.77
YRDQHYRHPKYCG [PADI4_3_H4Q H4Q]	-0.57
YRDHHYGHPKYCG [PADI4_3_R7G R7G]	-2.58
YRDHHYRQPKYCG [PADI4_3_H8Q H8Q]	-3.37
YRDHHYRNPKYCG [PADI4_3_H8N H8N]	-2.87
YRDHHYRHNKYCG [PADI4_3_P9N P9N]	-2.01
YRDHGYRHPKYCG [PADI4_3_H5G H5G]	-3.73
YRDHHNRHPKYCG [PADI4_3_Y6N Y6N]	-2.28
YRDHHYRHPKQCG [PADI4_3_Y11Q Y11Q]	-4.43
YRDHHYRHGKYCG [PADI4_3_P9G P9G]	-2.45
YRDHHGRHPKYCG [PADI4_3_Y6G Y6G]	-1.54
YRDHHYRHPKNCG [PADI4_3_Y11N Y11N]	-3.81
YRDHNYRHPKYCG [PADI4_3_H5N H5N]	-3.38
YRDHHYNHPKYCG [PADI4_3_R7N R7N]	1.37
YRDHHYRHPKGCG [PADI4_3_Y11G Y11G]	-4.17
YRDHHQRHPKYCG [PADI4_3_Y6Q Y6Q]	-1.94
YRQHHYRHPKYCG [PADI4_3_D3Q D3Q]	-3.32
YRNHHYRHPKYCG [PADI4_3_D3N D3N]	-2.8
YRDHQYRHPKYCG [PADI4_3_H5Q H5Q]	-3.72
YRDHHYRHPGYCG [PADI4_3_K10G K10G]	-2.43
YRDHHYQHPKYCG [PADI4_3_R7Q R7Q]	-0.31
YRGHHYRHPKYCG [PADI4_3_D3G D3G]	-3.8
YRDGHYRHPKYCG [PADI4_3_H4G H4G]	-3.75
YRDHHYRHQKYCG [PADI4_3_P9Q P9Q]	-1.71
YGDHHYRHPKYCG [PADI4_3_R2G R2G]	-3.89
YRDHHYRHPQYCG [PADI4_3_K10Q K10Q]	-1.09
YRDNHYRHPKYCG [PADI4_3_H4N H4N]	-2.71
